Screening data deposited in PubChem BioAssay by Johns Hopkins Ion Channel Center.
Compounds with a hit are over-represented: about 1.6% of the library has one in this group of screens.
KCNQ2 inh – KCNQ2 (rat) channel inhibition; CHO-K1 KCNQ2, FluxOR thallium flux, 20 min; active compounds read low; B-score at 10 µM; 310,000 compounds, 1.1% hits; AID 2156;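 active means fluorescence ratio B-score at most minus 3 library SDs, with starting brightness B-score within 2 library SDs, cut at about -5.5 in these data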
KCNQ2 pot – KCNQ2 (rat) channel potentiation. CHO-K1 KCNQ2, FluxOR thallium flux fluorescence; active compounds read high. B-score at 10 µM. 310,000 compounds, 0.54% hits. AID 2239;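 active means fluorescence ratio B-score at least 3 SD of library B-scores, with initial fluorescence B-score within 3 of them, cut at about 5.3 in these data; same plate scores as AID 2156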;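 further: B-score of peak minus minimum over baseline fluorescence ratio after K+ and Tl+ stimulus; positive B-score means potentiation of KCNQ2 with more thallium influx and brighter signal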
Kir21 conf inh – confirmation of mouse Kir2.1 potassium channel inhibitors. Tl flux remaining, % of negative control (active compounds read low), % at 10 µM. Kir2.1-expressing cells, FluxOR thallium flux fluorescence; active compounds read low. 2,300 compounds, 41% hits. shares compounds with KCNQ2 pot;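 active means Primary-screen hit whose thallium flux fell at least 3 control SD below untreated wells in both duplicates, with normal baseline fluorescence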;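 further: 0% = blank wells without stimulus and 100% = stimulated no-compound controls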
Target sequence (P35561 whole entry, looked up): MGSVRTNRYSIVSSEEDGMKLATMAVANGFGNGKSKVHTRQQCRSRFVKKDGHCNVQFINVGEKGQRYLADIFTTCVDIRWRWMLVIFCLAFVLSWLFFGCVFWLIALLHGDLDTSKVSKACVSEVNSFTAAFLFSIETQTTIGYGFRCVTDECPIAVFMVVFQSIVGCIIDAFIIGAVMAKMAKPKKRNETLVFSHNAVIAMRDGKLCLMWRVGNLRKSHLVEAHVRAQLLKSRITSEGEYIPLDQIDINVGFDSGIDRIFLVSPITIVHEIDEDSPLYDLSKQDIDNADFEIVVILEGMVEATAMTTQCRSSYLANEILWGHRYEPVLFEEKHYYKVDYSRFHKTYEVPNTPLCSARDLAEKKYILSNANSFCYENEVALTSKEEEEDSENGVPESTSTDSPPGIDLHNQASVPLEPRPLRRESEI
HEK293 ctr – counter-screen for Kir2.1 inhibitors: effect in parental HEK293 cells. shares compounds with KCNQ2 pot. FluxOR thallium flux fluorescence; 0% = unstimulated blank wells. FluxOR signal as % of negative control (100 = no effect), % at 10 µM. 2,300 compounds, 19% hits. AID 2105;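 active means dye signal at least 3 control SD above or below untreated wells in both duplicates, raw fluorescence within 3, either direction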;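 further: percent is based on the flux ratio of peak minus minimum fluorescence over baseline F0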
CHO-K1 Tl ctr – counter-screen for KCNQ2 potentiators: effect in parental CHO-K1 cells | activity increase over 3SD of controls, % at 10 µM | FluxOR thallium flux fluorescence; zero = vehicle mean+3SD, 100% = vehicle-minus-blank window | 1,200 compounds, 43% hits | shares compounds with KCNQ2 pot;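 active means signal rise of at least 3 SD above the untreated control mean, in both duplicate wells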;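 further: counter screen of KCNQ2 potentiator hits so any rise reflects channel-independent effects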
KCNQ1 pot spec – human KCNQ1 counter-target activity of KCNQ2 potentiators; shares compounds with KCNQ2 pot; CHO KCNQ1 stable, FluxOR thallium flux fluorescence; beyond 3SD, as % of vehicle-control signal; activation over 3SD threshold, % at 10 µM; 1,200 compounds, 28% hits; AID 2283;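 active means fluorescence ratio rise of at least 3 SD of vehicle wells above their mean, in both replicate wells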;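 further: 0% = vehicle mean plus 3 SD and 100% = vehicle minus unstimulated blank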
KCNQ2 pot confirm – confirmation of rat KCNQ2 potassium channel potentiators. shares compounds with KCNQ2 pot. CHO-KCNQ2 cells, FluxOR thallium flux fluorescence. potentiation, less the hit threshold, % at 10 µM. 1,200 compounds, 68% hits. AID 2287;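 active means fluorescence ratio rising 3 SD or more over the vehicle control mean in both replicates, plus primary screen hit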;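 further: peak minus minimum thallium fluorescence divided by baseline after K/Tl stimulus; 0% = vehicle mean plus 3 SD and 100% = vehicle minus unstimulated blank difference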
Kir2-1 sel – mouse Kir2.1 off-target activity of KCNQ2 potentiators. shares compounds with KCNQ2 pot. HEK293 Kir2.1, FluxOR thallium flux fluorescence. activity over 3SD threshold, % at 10 µM. 1,200 compounds, 2% hits. AID 2345;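 active means fluorescence ratio rise of at least 3 SD above the vehicle-control mean, seen in both replicates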;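 further: 0% = vehicle mean plus 3 SD and 100% = vehicle minus no-stimulus blank window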
KCNQ2 W236L pot – KCNQ2 potentiators acting on retigabine-insensitive rat KCNQ2 W236L mutant | shares compounds with KCNQ2 pot | CHO KCNQ2-W236L, automated patch clamp current | current increase over 3SD of negative controls (%), active compounds read high, % at 25 µM | 940 compounds, 10% hits | AID 2558;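 active means current increase at least 3 SD of the untreated controls above them in both duplicate recordings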
An asterisk follows results filed as active; i = inactive; nt = no result shown.

SMILES	KCNQ2 inh	KCNQ2 pot	Kir21 conf inh	HEK293 ctr	others
COc1ccc(CN(C)CC(O)COc2ccc(C(=O)c3ccccc3)cc2)c(OC)c1OC (configuration not stated)	i	nt	nt	nt
O=C(NCc1ccc(F)cc1)NC(=O)c1ccc(Cl)cc1	i	0.94	nt	nt
CCOc1cc(C(=O)Nc2nnc(C)s2)cc(OCC)c1OCC	i	1.6	nt	nt
N/C(=N\OC(=O)CC1CCCCC1)c1cccc(Br)c1	i	7.8*	i	i	CHO-K1 Tl ctr=-13;KCNQ1 pot spec=9.5*;KCNQ2 pot confirm=21*;Kir2-1 sel=-43;KCNQ2 W236L pot=i
COc1ccc(N2CCN(C(=O)CC(NC(N)=O)c3cccc(Oc4ccccc4)c3)CC2)cc1 (configuration not stated)	i	nt	nt	nt
OC(COc1ccc2cc(Br)ccc2c1)CN1CCCC1 (configuration not stated)	i	nt	38%*	i
S=c1nc(-c2ccccc2)[nH]c2ccc(Br)cc12	i	29*	i	i	CHO-K1 Tl ctr=-74;KCNQ1 pot spec=21*;KCNQ2 pot confirm=66*;Kir2-1 sel=-18;KCNQ2 W236L pot=i
COC(=O)c1ccc(C(=O)NC(=S)Nc2nc3c(s2)CCCC3)cc1	i	7.3*	i	i	CHO-K1 Tl ctr=83*;KCNQ1 pot spec=-7;KCNQ2 pot confirm=-8;Kir2-1 sel=-42;KCNQ2 W236L pot=i
COC(=O)C1CN(C(=O)COc2ccccc2C)c2ccccc2O1 (configuration not stated)	i	nt	nt	nt
CC1(C)CC(N2CCCC2)=CC(=[N+]2CCCCCC2)C1	i	1.2	nt	nt
Cc1ccccc1-c1nc(CN2CCC(C(=O)NCCCN3CCCC3)CC2)c(C)o1	i	nt	nt	nt
O=C(Cn1ncc2c1-c1ccccc1OC2)N1CCc2ccccc21	i	nt	nt	nt
COc1ccccc1-c1nc(C(=O)NCC2CCCO2)cc2c1[nH]c1ccccc12 (configuration not stated)	i	nt	nt	nt
Oc1ccccc1N1CCN(c2ccc3ccccc3n2)CC1	i	nt	nt	nt
CN(C)c1nc2n(c(=S)n1)CCS2	i	0.66	nt	nt
CC(Oc1ccc(Cl)cc1Cl)C(=O)N(C)c1ccccc1 (configuration not stated)	i	nt	50%*	i
COC(=O)c1cn(NC(=O)C2CCC(C)CC2)c(=O)c2ccccc12 (configuration not stated)	i	nt	nt	nt
COc1cccc(N2CCN(c3ccc4nnc(CCC(=O)Nc5ncccc5C)n4n3)CC2)c1	i	nt	nt	nt
CCCN1CCC(NCC(C)c2ccccc2)CC1 (configuration not stated)	i	0.07	nt	nt
CC1(C)CC(=O)C(C(c2ccncc2)C2C(=O)CC(C)(C)CC2=O)C(=O)C1	i	nt	nt	nt
Cc1ccc(C(=O)NC2CCN(CC(=O)Nc3c(C)cc(C)cc3C)CC2)cc1	i	nt	nt	nt
Nc1nc(-c2ccco2)nn1C(=O)c1ccc(F)cc1	i	1.1	nt	nt
O=C(c1ccco1)N1CCN(CCOCCOc2cccc3ccccc23)CC1	i	0.35	nt	nt
O=C(C1COc2ccccc2O1)N1CCn2c(nc3ccccc32)C1 (configuration not stated)	i	nt	nt	nt
CCOC(=O)C1CCN(C(=O)Cn2nc(C)n3cccc3c2=O)CC1	i	nt	nt	nt
SMILES	KCNQ2 inh	KCNQ2 pot	Kir21 conf inh	HEK293 ctr	others
CCOc1ccc(CN(C)C(=O)CNC(=O)c2ccccc2)cc1	i	nt	nt	nt
COc1cc(C(=S)N2CCCCC2)ccc1OCC(=O)Nc1ccc(F)cc1	i	6*	i	i	CHO-K1 Tl ctr=142*;KCNQ1 pot spec=27*;KCNQ2 pot confirm=17*;Kir2-1 sel=-46;KCNQ2 W236L pot=i
Cc1onc(-c2ccccc2)c1CNS(=O)(=O)c1ccccc1[N+](=O)[O-]	i	0.48	60%*	i
COC(=O)C(NC(=O)c1ccccc1)=C1C=C(C)OC(C)=C1	i	5	nt	nt
CCC(C)c1ccc(NC(=O)C2CC3CCC2C3)cc1 (configuration not stated)	i	26*	i	i	CHO-K1 Tl ctr=7.5*;KCNQ1 pot spec=-3;KCNQ2 pot confirm=105*;Kir2-1 sel=-39;KCNQ2 W236L pot=i
Cc1ccc(C(C)NC(=S)NCc2ccc(F)cc2)cc1C (configuration not stated)	i	8.1*	68%*	i	CHO-K1 Tl ctr=0.0*;KCNQ1 pot spec=45*;KCNQ2 pot confirm=33*;Kir2-1 sel=-73;KCNQ2 W236L pot=i
O=C(N/N=C/c1ccco1)c1cc(-c2ccc3ccccc3c2)n[nH]1	i	9.2*	i	i	CHO-K1 Tl ctr=54*;KCNQ1 pot spec=-13;KCNQ2 pot confirm=32*;Kir2-1 sel=-27;KCNQ2 W236L pot=i
Nc1nn(S(=O)(=O)c2cccc3nsnc23)cc1-c1ccc(Br)cc1	i	8*	i	i	CHO-K1 Tl ctr=-12;KCNQ1 pot spec=8.4*;KCNQ2 pot confirm=-17;Kir2-1 sel=-37
CC(Cc1ccc(O)c(O)c1)C(C)Cc1ccc(O)c(O)c1 (configuration not stated)	i	nt	18%*	56%*
COc1cc([N+](=O)[O-])cc(/C=N/NC(=O)C(C)Nc2cccc3ccccc23)c1O (configuration not stated)	i	0.91	nt	nt
COc1ccc(C(=O)NCCC2=CCCCC2)cc1	i	nt	nt	nt
Cc1cccc(N2CCN(C(=O)N3CCCCC3)CC2)c1C	i	nt	nt	nt
Cc1sc2ncnc(SCC(=O)c3cccs3)c2c1C	i	6.9*	i	i	CHO-K1 Tl ctr=-17;KCNQ1 pot spec=-5;KCNQ2 pot confirm=-9;Kir2-1 sel=-31;KCNQ2 W236L pot=i
CCCCCCn1c(=O)[nH]c2c(c1=O)CCC2	i	0.1	nt	nt
O=C1C(=O)N(CCN2CCOCC2)C(c2cccnc2)/C1=C(/O)c1ccc(Cl)cc1 (configuration not stated)	i	2.1	nt	nt
COC(=O)CNC(=O)c1cccs1	i	1	nt	nt
CSc1ccc(C2C(C#N)=C(N)Oc3cc4c(cc32)OCO4)cc1 (configuration not stated)	i	nt	nt	nt
COc1cc(SC)ccc1C(=O)Nc1ncc(C)s1	i	0.29	nt	nt
CSc1nc2c(c(=O)[nH]1)C(c1cccc(Cl)c1)CC(=O)N2 (configuration not stated)	i	0.81	nt	nt
O=c1c(-c2ccc(Cl)cc2)[n+]([O-])c2ccccc2n1O	i	6.3*	i	220%*	CHO-K1 Tl ctr=-12;KCNQ1 pot spec=-23;KCNQ2 pot confirm=-2;Kir2-1 sel=-43;KCNQ2 W236L pot=i
CCCCCn1c2c(c(=N)c3ccccc31)CCC2	i	0.75	nt	nt
Cc1ccc(C(=O)n2c3ccccc3c3ccccc32)cc1	i	nt	nt	nt
C=CCOc1ccc(/C=C2\SC(=S)N(NS(=O)(=O)c3ccc(C)cc3)C2=O)cc1	i	7.7*	i	158%*	CHO-K1 Tl ctr=17*;KCNQ1 pot spec=-21;KCNQ2 pot confirm=17*;Kir2-1 sel=-36;KCNQ2 W236L pot=i
CC(C)(C#CC(O)(c1ccccc1)c1ccccc1)N1CCCC1	i	nt	nt	nt
COc1ccc(CNCC(O)(c2ccccc2)c2ccc(F)cc2)cc1OC (configuration not stated)	i	0.98	nt	nt
CCOC(=O)c1cccc(NC(=O)/C=C/c2ccc([N+](=O)[O-])cc2)c1	i	0.63	nt	nt
